Source: PubChem BioAssay
Only some compounds are listed: those with a hit (about 2.2% of all), similar ones and a draw of the others.
TGFb inhibitor = TGF-b pathway inhibition; HepG2 CAGA-GFP TGF-b/SMAD3 reporter, GFP fluorescence, 18 h; TGF-beta stimulated, 500 pg/mL final; Potency, µM (series often up to 46.1 µM), inactives show top-dose activity, negative = inhibition, most hits filed as inhibitors; 410,000 compounds, 1.2% hits; AID 588855; note: potency is the fitted concentration of half-maximal effect; % is set by controls: 0 for no effect and ±100 for the full control effect; nearly all actives have a fitted effect of over 65% in size
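Cell-based qHTS in HEPG2 carrying a CAGA-GFP Smad reporter; compounds added before 500 pg/mL final TGF-beta, 18 h incubation at 37 degrees C, GFP fluorescence quantified per cell by imaging cytometry.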
HepG2 tox-1 = kills HepG2 cells in TGF-b inhibitor counter-screen; 410,000 compounds, 0.76% hits; HepG2 CAGA-GFP viability, ATP luminescence, 18 h; Potency, µM (titrated, usually from 46.1 µM), for the others: at the highest dose activity change, negative = cytotoxicity, actives largely listed as cytotoxic; AID 588856; note: potency is the fitted concentration of half-maximal effect
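HepG2 CAGA-GFP cells (1000/well, DMEM with 1% FBS) received compound, then TGF-beta at 500 pg/mL final, and were incubated 18 hours at 37 degrees C. Viability was read by CellTiter-Glo luminescence. Media-only wells were set as complete cell-killing and DMSO as no toxicity.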
ATXN viability = viability counter-screen for ATXN expression inhibitors; S2 cells (HEK-293 line with an ATXN2-luciferase reporter) viability, CellTiter-Fluor protease fluorescence, 24 h; Potency, µM (titrated, usually from 56.7 µM), usual class: cytotoxic; 400,000 compounds, 0.49% hits; AID 651635; note: potency is the fitted concentration of half-maximal effect; nearly all actives have a fitted effect of over 40% in size
ATXN2 expr inh = inhibitors of ATXN2 expression; Potency, µM (doses to about 57 µM), for the others: at the highest dose activity change, negative = inhibition, actives largely listed as inhibitors; HEK-293 ATXN2-luciferase reporter, luminescence, 24 h; AID 1745845; 360,000 compounds, 0.72% hits; note: potency is the fitted concentration of half-maximal effect; % is set by controls: 0 for no effect and ±100 for the full control effect; nearly all actives have a fitted effect of over 55% in size
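qHTS (up to 57 uM final) was run with 24 h compound exposure of reporter cells at 37 °C. Each well was multiplexed: SteadyGlo luminescence measured ATXN2-luciferase expression after a fluorogenic Gly-Phe-AFC viability readout (25 uM final).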
LDHA inh = inhibitors of human lactate dehydrogenase A; P00338; purified LDHA, NADH/diaphorase-resazurin fluorescence; hits give low values; activity change, % (values are at about 110 or 230 µM); 480,000 compounds, 0.15% hits; AID 1347041; in the data active = activity change below about -30%; inconclusive = mostly about -25% to -30%;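 note: plate controls were DMSO wells for no effect and wells without enzyme for full effect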
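Human LDH5 at 2 nM final in Tris HCl pH 7.4 with 0.06 mM NADH and 0.2 mM pyruvate, reacted 5 minutes at room temperature. Remaining NADH coupled via diaphorase/resazurin; resorufin fluorescence read at 0 and 20 minutes, normalized to enzyme-free and DMSO wells.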
mIDH1 inhibitor = inhibitors of human mutant IDH1 R132H; O75874; IDH1-R132H enzyme, NADPH consumption, diaphorase/resazurin fluorescence; Potency, µM (series often up to 76.6 µM), inactives show top-dose activity change, negative = inhibition, most hits filed as inhibitors; 390,000 compounds, 0.093% hits; AID 602179; note: potency is the fitted concentration of half-maximal effect; % is set by controls: 0 for no effect and ±100 for the full control effect; nearly all actives have a fitted effect of over 65% in size
Target sequence (O75874 whole entry R132H, stated change not applied): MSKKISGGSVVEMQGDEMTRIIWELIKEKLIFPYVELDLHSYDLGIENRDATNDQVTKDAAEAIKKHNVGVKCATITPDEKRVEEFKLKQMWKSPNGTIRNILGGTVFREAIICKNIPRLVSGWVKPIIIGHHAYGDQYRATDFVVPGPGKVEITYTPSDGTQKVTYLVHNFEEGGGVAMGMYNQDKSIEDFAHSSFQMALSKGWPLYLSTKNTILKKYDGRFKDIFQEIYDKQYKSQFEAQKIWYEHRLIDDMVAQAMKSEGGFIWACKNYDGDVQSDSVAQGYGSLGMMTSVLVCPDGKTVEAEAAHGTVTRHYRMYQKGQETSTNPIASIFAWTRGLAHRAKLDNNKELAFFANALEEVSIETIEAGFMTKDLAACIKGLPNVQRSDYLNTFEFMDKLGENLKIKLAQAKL
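IDH1-R132H (0.5 ug/mL) preincubated 30 min with compound, then NADPH (0.016 mM) and alpha-KG (2 mM) added; 80 min at RT, pH 7.5. Remaining NADPH coupled via diaphorase/resazurin to fluorescence (540/590 nm); concentration-response curves normalized to no-enzyme control.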
TGFb CAGA inh = confirmation of TGF-b signaling inhibitors in HepG2 reporter cells; shares compounds with TGFb inhibitor; HepG2 CAGA-GFP TGF-b reporter, GFP fluorescence, 18 h; cells stimulated with TGF-beta, 500 pg/mL; Potency, µM (series often up to 46.1 µM), without a hit: top-dose activity, negative = inhibition, usual class: inhibitors; 1,600 compounds, 63% hits; AID 720534; note: potency is the fitted concentration of half-maximal effect; % is set by controls: 0 for no effect and ±100 for the full control effect; nearly all actives have a fitted effect of over 65% in size
HepG2 tox-2 = toxic to HepG2 cells in TGF-b counterscreen | shares compounds with TGFb inhibitor | HepG2 CAGA-GFP viability, ATP luminescence, 18 h; cells stimulated with TGF-beta, 500 pg/mL | Potency, µM (titrated, usually from 46.1 µM), inactives show top-dose activity, negative = cytotoxicity, most hits filed as inhibitors | 1,600 compounds, 27% hits | AID 720535; note: potency is the fitted concentration of half-maximal effect; % is set by controls: 0 for no effect and ±100 for the full control effect; nearly all actives have a fitted effect of over 70% in size
TGFb CCL64 inh = orthogonal confirmation of TGF-b inhibitors in CCL64 cells; shares compounds with TGFb inhibitor; CCL64 CAGA-GFP reporter, TGF-b stimulated, GFP fluorescence, 18 h; Potency, µM (highest dose often 46.1 µM), for the others: at the highest dose activity, negative = inhibition, most hits filed as inhibitors; 1,600 compounds, 41% hits; AID 720536; note: potency is the fitted concentration of half-maximal effect; nearly all actives have a fitted effect of over 65% in size
TGFb COP inh = TGF-b inhibition validated with COP promoter; shares compounds with TGFb inhibitor; HepG2 COP-GFP TGF-b reporter, GFP fluorescence, 18 h; cells stimulated by added recombinant TGF-beta; Potency, µM (top dose mostly 46.1 µM), for the others: at the top dose activity, negative = inhibition, actives largely listed as inhibitors; 1,600 compounds, 3% hits; AID 720537; note: potency is the fitted concentration of half-maximal effect; nearly all actives have a fitted effect of over 70% in size
Numbers without * were called inactive; i = inactive; ? = inconclusive; · = no result given. Unless noted, calls come from the whole dose curve; as a rule, active = well fitted curve in the direction sought with a large enough effect; inconclusive = small, poorly fitted or top-dose-only effect, or another doubt; inactive = no such curve, though single readings can be large; an effect the other way counts as inactive or inconclusive.

SMILES	TGFb inhibitor	HepG2 tox-1	ATXN viability	ATXN2 expr inh	LDHA inh	mIDH1 inhibitor	TGFb CAGA inh	HepG2 tox-2	TGFb CCL64 inh	TGFb COP inh
O=C(Nc1nc(-c2ccco2)cs1)c1ccccc1	12%	2%	i	6%	0	4%	·	·	·	·
COc1ccc(-n2nnnc2SCC(=O)Nc2ccccc2N2CCOCC2)cc1OC	8%	9%	i	-7%	0	4%	·	·	·	·
COc1cc(/C=N/n2c(SC)nnc(C(C)(C)C)c2=O)ccc1O	3.2µM*	-13%	i	12%	-4	-1%	?	11%	-5%	2%
O=C(CCCN1C(=O)/C(=C/c2cccc(Br)c2)SC1=S)N1CCOCC1	12%	0%	i	28%	-5	0%	·	·	·	·
CC1=C(C(=O)N(C(C)C)C(C)C)CC(CC(=O)NCCc2ccccn2)C(=O)N1Cc1ccc(C(C)(C)C)cc1 (configuration not stated)	8.9µM*	-68%	?	-20%	-3	·	-21%	-13%	?	11%
CN(CC(O)COC(c1ccccc1)c1ccccc1)C1CCCCC1 (configuration not stated)	-27%	-32%	i	-11%	5	6%	·	·	·	·
Cc1ccc(NC(=O)c2nc(S(=O)(=O)Cc3ccccc3C)ncc2Cl)cc1C	7.1µM*	16µM*	?	?	-2	4%	3.3µM*	10µM*	3.7µM*	?
C/C(=N\NC(=O)COc1ccccc1-c1ccccc1)c1ccccn1	11µM*	-18%	·	?	-4	-2%	9.2µM*	?	?	-8%
CN(C(=O)c1cccc(NC(=O)c2ccco2)c1)c1ccccc1	14%	-7%	i	27%	-7	1%	·	·	·	·
Cc1ccc(NC(=O)CN(C(=O)N2CCN(C)CC2)S(=O)(=O)c2ccc(C)cc2)cc1	26%	2%	i	-1%	-1	7%	·	·	·	·
COC(=O)c1cn(NC(=O)C2CCC(C)CC2)c(=O)c2ccccc12 (configuration not stated)	18%	4%	i	4%	-7	6%	·	·	·	·
CCC(Sc1nc(=O)cc(N)n1-c1ccccc1)C(=O)Nc1cc(C)on1 (configuration not stated)	-5%	-6%	i	5%	-5	4%	·	·	·	·
CC1C(=O)N(Cc2cn(CCC3OCCCO3)nn2)CCS(=O)(=O)N1Cc1ccc(-c2ccc(Cl)cc2)cc1 (configuration not stated)	13µM*	-27%	28µM*	18µM*	3	-12%	?	?	?	67%
COc1ccc(C)c2sc(N(CCCN(C)C)C(=O)c3ccc(S(=O)(=O)N4CCc5ccccc5C4)cc3)nc12	5µM*	7.1µM*	·	28µM*	-3	3%	4.6µM*	5.2µM*	5.2µM*	?
CCNc1ccc(Br)cc(C(=O)/C=C/c2c(Cl)cccc2Cl)c1=O	35%	-50%	?	?	7	5%	·	·	·	·
O=C1C(c2ccccc2)=C(c2ccccc2)c2ccccc21	·	·	·	·	3	·	·	·	·	·
CCCNC(=O)c1ccc2c(=O)c(O)c(-c3ccc(Cl)c([N+](=O)[O-])c3)[nH]c2c1	7.1µM*	-4%	?	0%	9	-2%	5.2µM*	?	6.5µM*	0%
O=C1N[C@@H](c2ccccc2)COC(=O)[C@@H](Cc2ccc(F)cc2)C/C=C\C[C@@H]1CC(=O)N(CCO)Cc1ccccc1	13µM*	-4%	?	0%	-15	3%	16µM*	?	?	45%
COc1cc(C=CC(=O)c2ccccc2)cc(OC)c1OC	10µM*	-93%	i	?	0	·	18µM*	?	16µM*	36%
CC(C)(C)c1ccc(C(=O)CC(=O)c2cc(Cl)ccc2O)cc1	5.6µM*	-16%	i	-38%	3	4%	?	?	9.2µM*	59%
CCOc1ccc(NC(=O)Nc2cc(OCC(F)(F)F)cc(OCC(F)(F)F)c2)cc1	-16%	-16%	i	-16%	-7	-2%	·	·	·	·
O=C(c1ccc([N+](=O)[O-])o1)N1CCc2ccccc2C1	?	-85%	i	·	0	12%	·	·	·	·
O=c1c2ccccc2nc(/C=C/c2ccc([N+](=O)[O-])o2)n1CCCO	5.6µM*	3.2µM*	·	4.5µM*	0	7%	3.3µM*	6.5µM*	5.8µM*	?
Cc1ccc(NC(=O)CN(C)C(=O)c2cc(-c3ccccc3)nn2-c2ccccc2)cc1	11µM*	-1%	i	-3%	-2	-8%	18µM*	-22%	16µM*	9%
